SW480 rereplic = A quantitative high throughput screen for small molecules that induce DNA re-replication in SW480 colon adenocarcinoma cells. SW480 DNA re-replication, Hoechst DNA content imaging, 48 h. Potency, µM (series often up to 46.1 µM), inactives show top-dose re-replication activation, actives largely listed as activators. actives 1.8% (n = 340,000). AID 624297, 2012; also: potency is read from the fitted curve at half-maximal effect; % of control where 0% means no effect; nearly all actives have a fitted effect of over 55% in size
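Treated cells incubate 48 hr (37 C, 5% CO2), are stained 40 min with Hoechst, and nuclear fluorescence is enumerated; a rise in nuclei with high DNA signal marks re-replication.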
VP16 counter = VP16 counterscreen qHTS for inhibitors of ROR gamma transcriptional activity; Drosophila S2 Gal4-VP16 UAS-luciferase, luminescence, 20 h; actives 3.5% (n = 310,000); AID 2546, 2010; Potency, µM (titrated, usually from 53.6 µM), for the others: at the top dose activity, negative = inhibition, usual class: inhibitors;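 also: Gal4-VP16 expression switched on by copper sulfate through the metallothionein promoter; potency is read from the fitted curve at half-maximal effect; % is scaled to controls: 0 for no effect and ±100 for the full control effect; nearly all actives have a fitted effect of over 50% in size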
MCF10A rerep = A quantitative high throughput screen for small molecules that induce DNA re-replication in MCF 10a normal breast cells; MCF 10A DNA re-replication, Hoechst nuclear intensity, 48 h; Potency, µM (titrated, usually from 46.1 µM), for inactives: at the top dose activity, positive = re-replication, most hits filed as activators; actives 2.9% (n = 350,000); AID 624296, 2012; also: potency is read from the fitted curve at half-maximal effect; % of control where 0% means no effect; nearly all actives have a fitted effect of over 50% in size
IL-1B inflam inh = qHTS for Inhibitors of Inflammasome Signaling: IL-1-beta AlphaLISA Primary Screen; actives 4.7% (n = 360,000); activity change, % at 57.5 µM; THP-1 LPS/ATP IL-1B secretion, AlphaLISA, 16 h; active compounds read low; in the data active = activity change below about -50%; inconclusive = mostly about -30% to -49%; also: % is scaled to controls: 0 for no effect and ±100 for the full control effect
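Secreted IL-1B measured by AlphaLISA bead assay after 16 h compound exposure of THP-1 cells; compounds (final up to 57.5 uM) added 1 h before LPS (250 ng/mL) and ATP (1.25 mM) stimulation; lower signal means less secretion.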
RORgamma inh = qHTS for inhibitors of ROR gamma transcriptional activity; Potency, µM (top dose mostly 53.6 µM), for inactives: at the highest dose activity change, negative = inhibition, hits mostly inhibitors; Drosophila S2 Gal4-RORgamma UAS-luciferase reporter, 20 h; actives 5.4% (n = 310,000); Nuclear receptor ROR-gamma (Mus musculus), P51450; also: potency is read from the fitted curve at half-maximal effect; % is scaled to controls: 0 for no effect and ±100 for the full control effect; nearly all actives have a fitted effect of over 60% in size
Target sequence (P51450 whole entry, looked up, the tested form may be a part): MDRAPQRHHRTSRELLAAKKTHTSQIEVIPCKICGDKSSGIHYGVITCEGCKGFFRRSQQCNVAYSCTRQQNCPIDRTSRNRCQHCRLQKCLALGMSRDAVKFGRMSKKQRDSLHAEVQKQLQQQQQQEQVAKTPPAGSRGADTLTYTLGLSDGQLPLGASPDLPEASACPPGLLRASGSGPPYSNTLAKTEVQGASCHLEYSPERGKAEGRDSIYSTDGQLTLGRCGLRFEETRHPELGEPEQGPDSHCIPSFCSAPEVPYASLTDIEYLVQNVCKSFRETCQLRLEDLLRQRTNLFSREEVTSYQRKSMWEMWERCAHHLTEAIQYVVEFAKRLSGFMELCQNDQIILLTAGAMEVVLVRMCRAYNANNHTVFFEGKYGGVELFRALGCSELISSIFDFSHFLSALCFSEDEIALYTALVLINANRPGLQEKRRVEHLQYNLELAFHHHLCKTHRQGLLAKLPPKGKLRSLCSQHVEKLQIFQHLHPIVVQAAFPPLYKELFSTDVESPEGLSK
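Luciferase reporter read in Schneider cells carrying Gal4-RORγ (mouse) and UAS-Photinus luciferase; cells given compound 1 h before 700 uM copper sulfate induction, then incubated 20 h at ambient temperature.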
Starred values were filed as active, the others as inactive; ? = inconclusive; · = not tested or not shown; [ ] = dose if it differs, or a comment. Sampled rows, rich in hits. Any-hit rate of the full collection: about 11%. Unless noted, calls follow the shape of the dose curve; as a rule, active = well fitted curve in the direction sought with a large enough effect; inconclusive = small, poorly fitted or top-dose-only effect, or another doubt; inactive = no such curve, though single readings can be large; an effect the other way counts as inactive or inconclusive.

SMILES	SW480 rereplic	VP16 counter	MCF10A rerep	IL-1B inflam inh	RORgamma inh
Cn1c(CCN2CCCC2)nc2cc(NS(=O)(=O)c3ccc(F)cc3)ccc21	·	·	·	-56*	·
COc1ccc(C(C)C)cc1S(=O)(=O)n1cnc(C)c1	21µM*	6%	?	6	-18%
COC(=O)C1(C(=O)OC)CC2=C[C@H](CC2=O)Cc2ccccc2[C@@H]1C[N+](=O)[O-]	·	9%	·	·	-3%
Cc1ccc(-c2nc(NCC3CCCO3)sc2C)cc1 (stereo unspecified)	-13%	-10%	10%	-3	11µM*
O=C(Nc1ccc(-c2nc3ncccc3o2)cc1)c1ccc([N+](=O)[O-])o1	2.3µM*	?	2.9µM*	-80*	-38%
CCOC(=O)c1c(NC(=S)Nc2ccc(F)cc2)sc2c1CCC2	-5%	?	?	12	10µM*
Cc1cc(O)c(-c2cc(C(=O)Nc3ccc(S(=O)(=O)N4CCOCC4)cc3)[nH]n2)cc1C	?	?	?	-105*	-3%
COC1=C(c2ccccc2)C(=O)c2ccccc2C1=O	?	-18%	?	-169*	-16%
O=C(Nc1nc2c(F)cccc2s1)C1CC1	-12%	?	2%	22	30%
COc1ccccc1CNC(=O)Cc1ccc(C)cc1	-114%	-20%	7%	11	15%
O=C(O)C(=O)Nc1ncn[nH]1	·	·	·	19	·
COc1ccc(C(CNC(=O)CN(C)S(=O)(=O)c2ccc(C)cc2)N2CCCC2)cc1 (stereo unspecified)	-4%	·	6%	-17	·
CCN1C(=O)[C@H]2[C@@H](c3ccc(OC)cc3)N[C@]3(CCCN(Cc4ccc(Br)cc4)C3=O)[C@H]2C1=O	·	·	·	33	·
COC(=O)c1ccc2nc(C3CCCCC3)c(Cc3cccc(Cl)c3)n2c1	·	·	·	12	·
Cc1cccc(NC(=O)C2CCCN(S(=O)(=O)c3ccc4[nH]c(=O)ccc4c3)C2)n1 (stereo unspecified)	-12%	8%	11%	18	-14%
c1ccc(OCCNc2ccn3nc(-c4ccco4)cc3n2)cc1	·	·	·	-16	·
O=C(Cn1cc(COc2ccc(Br)cc2[N+](=O)[O-])nn1)c1ccc(O)cc1	9.2µM*	·	14%	-5	·
Cn1c(=O)cc(OCCCC(=O)N2CCN(c3ccccc3)CC2)c2ccccc21	-1%	-6%	9.2µM*	-6	-3%
COc1ccc(N2CCN(C(=O)CSc3nnnn3-c3ccc4c(c3)OCCO4)CC2)cc1	-1%	?	16µM*	-59*	?
COCCn1c(C)cc(C(=O)CSc2nnc(C)s2)c1C	-3%	1µM*	?	5	0.71µM*
CN1CCN(C(=O)c2ccc(NS(=O)(=O)c3cccc([N+](=O)[O-])c3)cc2)CC1	-18%	·	-3%	20	·
Cc1ccccc1NC(=S)N1CCN(c2ccccc2)CC1	0%	20µM*	1%	10	10µM*
CC(=O)CCC(=O)NC1CCCc2c1cnn2-c1ccc(C(C)(C)C)cc1 (stereo unspecified)	?	?	?	49	?
CCOc1ccc(NC(=O)Nc2ccc3nsnc3c2)cc1	9%	-7%	1%	?	?
CN(C)S(=O)(=O)N1CCN(CC(O)COc2ccc(-c3ccccc3)cc2)CC1 (stereo unspecified)	6%	-1%	23µM*	?	-3%[1.91 µM]
SMILES	SW480 rereplic	VP16 counter	MCF10A rerep	IL-1B inflam inh	RORgamma inh
O=C(NC(=S)N1CCN(C/C=C/c2ccccc2)CC1)c1ccc(F)cc1	0%	0.63µM*	1%	-5	0.28µM*
O=C(C=Cc1cccs1)c1cccs1	119%	·	?	-26	·
CCCC(=O)NC(=S)Nc1ccccc1N1CCOCC1	0%	?	4%	34	11µM*
CC(C)c1ccc(-c2cc(C(=O)N3CCOCC3)c3cc(Br)ccc3n2)cc1	1%	8%	6%	-73*	?
Cc1ccc(/C=N/n2c(-c3ccncc3)n[nH]c2=S)cc1	-2%	13µM*	-2%	11	8.9µM*
CNC(=S)N1N=C(c2ccc(Br)cc2)CC1c1ccc(Br)cc1 (stereo unspecified)	?	3%	255%[0.0737 µM]	?	-23%
COc1cccc(NC(=O)CN(C)C(=O)c2ccc3ccccc3c2)c1	-3%	-1%	-3%	17	-8%
CCc1cc(=O)oc2cc(C)c(CN3CCCC(C)C3)c(O)c12 (stereo unspecified)	0%	-10%	23µM*	18	9%
CC1(c2ccccc2)CC(C)(C)N2C(=O)/C(=C3\SC(=S)NC3=O)c3cccc1c32 (stereo unspecified)	-5%	-6%	3.3µM*	22	-19%
COc1ccc2c(c1)C=C(CN1CCN(Cc3ccccc3C)C(CCO)C1)CO2 (stereo unspecified)	7%	-5%	-1%	?	18%
CCOc1ccc(CN(CCC#N)C(=S)NC(=O)c2ccccc2)cc1	?	0.45µM*	?	2	0.4µM*
Cc1ccc(NS(=O)(=O)c2ccc3c(c2)OCCCO3)cc1S(=O)(=O)N1CCOCC1	-21%	·	0%	23	·
COc1cc(NC(=O)CCCC(=O)OCC(F)(F)C(F)F)nc(OC)n1	?	-4%	23µM*	19	-1%
O=C(CCC(=O)c1ccc(Cl)s1)Nc1ncccc1O	?	·	2%	19	·
Cc1ccc(S(=O)(=O)N(C)C)cc1NC(=S)NC(C)CCC(C)C (stereo unspecified)	?	?	16%	18	13µM*
CCOC(=O)C1(C)CCN1C(=O)c1ccccc1C(F)(F)F (stereo unspecified)	·	·	·	26	·
CCOC(=O)CCCCC(=O)c1[nH]c(=O)[nH]c1CSc1nc(C)cc(=O)[nH]1	-4%	8%	?	?	-36%
CSCc1nnc(NC(=O)c2ccc(S(=O)(=O)N(C)C)cc2)o1	6%	5µM*	18%	-17	2µM*
CCc1ccc(-c2cc(C(F)(F)F)n3nc(C(=O)Nc4c(C)nn(Cc5ccccc5Cl)c4C)cc3n2)s1	10µM*	-3%	3.3µM*	-4	11%
COc1ccc(/C=C/C(=O)c2c(C)cc(C)[nH]c2=O)c2ccccc12	?	14µM*	18µM*	-99*	?

From PubChem BioAssay
